This is one part of a sample in which hits are shown more often than they occur.
IDE exosite inh: insulin-degrading enzyme (human) exo-site inhibition. P14735. 17,000 compounds, 6.3% hits. AID 1259349. purified IDE, FL-6b probe fluorescence polarization; stronger effect = lower value. z-score at 20 µM;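 active means z-score of -3 or lower, meaning strong loss of probe binding signal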;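 further: His-tagged human IDE residues 42-1019 made in E. coli with 30 nM FL-6b probe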
Target sequence (P14735 42-1019 limits assumed): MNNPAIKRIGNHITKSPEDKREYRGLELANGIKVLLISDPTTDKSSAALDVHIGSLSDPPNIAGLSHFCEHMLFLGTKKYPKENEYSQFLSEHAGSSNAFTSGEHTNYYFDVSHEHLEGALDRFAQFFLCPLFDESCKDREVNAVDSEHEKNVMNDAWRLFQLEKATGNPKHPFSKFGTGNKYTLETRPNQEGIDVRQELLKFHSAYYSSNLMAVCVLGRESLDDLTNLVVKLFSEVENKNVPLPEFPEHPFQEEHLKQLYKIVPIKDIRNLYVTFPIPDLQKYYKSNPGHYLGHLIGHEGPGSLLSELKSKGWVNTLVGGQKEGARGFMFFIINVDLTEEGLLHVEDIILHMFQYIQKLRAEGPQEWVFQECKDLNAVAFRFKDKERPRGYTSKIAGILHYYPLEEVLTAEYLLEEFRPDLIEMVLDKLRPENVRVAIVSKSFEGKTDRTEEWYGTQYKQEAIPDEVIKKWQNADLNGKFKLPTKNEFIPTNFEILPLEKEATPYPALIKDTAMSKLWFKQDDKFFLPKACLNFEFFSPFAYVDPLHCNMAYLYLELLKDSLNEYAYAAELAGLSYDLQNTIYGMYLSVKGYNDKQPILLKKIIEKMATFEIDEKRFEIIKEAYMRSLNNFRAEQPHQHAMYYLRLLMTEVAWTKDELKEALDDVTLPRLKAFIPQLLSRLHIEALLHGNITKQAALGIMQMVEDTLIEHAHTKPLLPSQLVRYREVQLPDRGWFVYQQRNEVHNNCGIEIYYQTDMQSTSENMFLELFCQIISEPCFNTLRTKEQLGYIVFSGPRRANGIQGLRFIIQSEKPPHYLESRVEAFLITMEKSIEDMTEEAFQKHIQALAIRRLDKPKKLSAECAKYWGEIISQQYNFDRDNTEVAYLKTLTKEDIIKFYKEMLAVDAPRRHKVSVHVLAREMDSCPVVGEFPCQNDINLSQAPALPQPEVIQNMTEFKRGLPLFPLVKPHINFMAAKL
* marks the source's active call; other numbers are inactive results; ! = not active in a repeat.

SMILES	IDE exosite inh
O=C(C1CCCCC1)N1CC(=O)N2[C@H](C1)[C@@H](c1ccc(-c3ccccc3F)cc1)[C@@H]2CO	-2.7
COc1ccc2c3c([nH]c2c1)[C@H](CO)N(C(C)=O)CC31CCN(C(C)=O)CC1	-0.41
N#C[C@@H]1[C@H](c2ccc(C3=CCCCC3)cc2)[C@H](CO)N1C(=O)c1ccccn1	4.4
Cc1ccccc1-c1ccc([C@H]2[C@H](CO)N3C(=O)CN(C(=O)c4ccc(F)cc4)C[C@@H]23)cc1	-16*
C/C=C/c1ccc([C@@H]2[C@@H](CO)N3C(=O)CN(Cc4ccc(F)cc4)C[C@@H]23)cc1	-0.61
COc1cccc(NC(=O)N2CC(=O)N3[C@@H](CO)[C@@H](c4ccc(Br)cc4)[C@@H]3C2)c1	-0.29
COc1ccc(-c2ccc([C@@H]3[C@@H](C#N)N(C(=O)C4CCC4)[C@H]3CO)cc2)cc1	5.7
CNC[C@H]1[C@@H](c2ccc(C#CCC3CCCC3)cc2)[C@@H](CO)N1C(=O)C1CCC1	1.5
COCCN(C[C@H]1[C@H](c2ccccc2)[C@@H](CO)N1C(=O)C1CC1)C(C)=O	0.18
C/C=C/c1ccc(C2[C@H]3CNC[C@@H]2N3C(=O)Nc2ccc(C(F)(F)F)cc2)cc1 (stereo partly drawn)	1.1
CCC(=O)N1CC(=O)N2[C@H](CO)[C@H](c3ccc(-c4ccccc4C)cc3)[C@@H]2C1	-8*
CCC(=O)N1CC(=O)N2[C@@H](CO)[C@@H](c3ccc(C#CCc4ccccc4)cc3)[C@@H]2C1	-7.4*
CC(=O)N1CCCCN2[C@@H](CO)[C@@H](c3ccc(C#Cc4ccccc4F)cc3)[C@@H]2C1	-2.9
O=C(Cc1ccccn1)N1CC(=O)N2[C@H](C1)[C@H](c1ccc(-c3ccccc3)cc1)[C@@H]2CO	-1.5
O=C(C1CCCCC1)N1CC(=O)N2[C@@H](CO)[C@@H](c3ccc(C#Cc4cccc(F)c4)cc3)[C@@H]2C1	-4.5*
O=C(c1ccncc1)N1C[C@@H]2N[C@H](C1)C2c1ccc(/C=C/c2ccccc2)cc1 (stereo partly drawn)	-14*!
COC(=O)c1ccc(CN2CC(=O)N3[C@H](CO)[C@H](c4ccc(-c5ccccc5)cc4)[C@@H]3C2)cc1	2.6
O=C(CC1CC1)N1CC(=O)N2[C@H](CO)[C@H](c3ccc(C#Cc4ccccc4)cc3)[C@@H]2C1	-10*
COc1ccccc1-c1ccc([C@H]2[C@H](CO)N3CCCCN(C(=O)c4cccnc4)C[C@@H]23)cc1	-1.3
N#C[C@H]1[C@@H](c2ccccc2-c2ccc(F)cc2)[C@@H](CO)N1C(=O)Cc1ccccc1	3.6
CC(C)COC(=O)N(C)C[C@H]1OCc2ccccc2-c2ccccc2C(=O)N([C@H](C)CO)C[C@@H]1C	0.32
N#C[C@H]1[C@@H](c2ccccc2)[C@@H](CO)N1C(=O)c1ccc2c(c1)OCO2	0.52
CCCC#Cc1ccc([C@@H]2[C@H](CO)N3CCCCN(CC4CC4)C[C@@H]23)cc1	4.1
N#Cc1cccc(-c2ccc([C@@H]3[C@@H](CO)N4CCCCN(C(=O)Nc5ccccc5)C[C@@H]34)cc2)c1	-0.019
COCC(=O)Nc1ccc2c(c1)OC[C@@H](C)N(C(=O)Nc1ccccc1F)C[C@@H](C)[C@H](OC)CN(C)C2=O	-1.3
SMILES	IDE exosite inh
c1ncc(-c2ccc(C3[C@@H]4CN(Cc5cocn5)C[C@H]3N4)cc2)cn1 (stereo partly drawn)	3.7
COc1ccc(NC(=O)N2CCCCN3[C@@H](CO)[C@@H](c4ccc(-c5ccccc5C)cc4)[C@@H]3C2)cc1	-4.5*
COCC#Cc1ccc([C@@H]2[C@H]3CN(C(=O)CN4CCOCC4)CC(=O)N3[C@H]2CO)cc1	-0.13
O=C(c1cccnc1)N1CC(=O)N2[C@H](CO)[C@@H](c3ccc(-c4cccnc4)cc3)[C@@H]2C1	-1.9
CCC(=O)N1CCCCN2[C@H](CO)[C@H](c3ccc(/C=C/c4ccccc4)cc3)[C@@H]2C1	-7.3*
COCC(=O)N1CCCCN2[C@H](CO)[C@H](c3ccc(-c4ccc(C)cc4)cc3)[C@@H]2C1	1.9
O=C1C[C@@H](c2ccccc2)C(=O)N[C@H](c2ccc3c(c2)OCO3)C/C=C\C[C@@H](c2ccc(F)cc2)N1	1.4
COCC(=O)N1CCCCN2[C@@H](CO)[C@@H](c3ccc(C#Cc4ccc(OC)cc4)cc3)[C@@H]2C1	0.57
COCC(=O)N1CCCCN2[C@@H](CO)[C@H](c3ccc(C#Cc4ccccc4)cc3)[C@@H]2C1	-11*
Cc1ccccc1-c1ccc([C@@H]2[C@@H](CO)N3CCCCN(C(=O)Nc4ccc(F)cc4)C[C@H]23)cc1	1.8
O=C(CC1CC1)N1CC(=O)N2[C@H](CO)[C@H](c3ccc(C#Cc4cccc(F)c4)cc3)[C@@H]2C1	-3.2*
C[C@H](CO)N1C[C@H](C)[C@@H](CN(C)S(=O)(=O)c2ccccc2F)Oc2ncc(/C=C/c3ccccc3)cc2C1=O	0.42
COc1cccc(C#Cc2ccc([C@@H]3[C@@H](CO)N(C(=O)C4CCCCC4)[C@H]3C#N)cc2)c1	4.7
C[C@H]1CN([C@@H](C)CO)C(=O)c2cc(Br)cnc2O[C@H]1CN(C)Cc1ccc(Oc2ccccc2)cc1	-3.5*
O=C(C[C@@H]1C[C@H]2c3cc(NC(=O)c4ccc5c(c4)OCO5)ccc3O[C@H]2[C@H](CO)O1)NCc1ccc(Oc2ccccc2)cc1	-1
O=C(C1CCCCC1)N1C[C@@H]2N[C@H](C1)C2c1ccc(-c2ccccc2F)cc1 (stereo partly drawn)	0.62
O=C(Nc1cccc(F)c1)N1CC(=O)N2[C@H](CO)[C@H](c3ccc(-c4ccccc4)cc3)[C@H]2C1	-0.45
CCC(=O)N1[C@@H](CO)[C@@H](c2ccc(-c3cccc(F)c3)cc2)[C@@H]1CNC(C)=O	4.6

Assay outcomes: PubChem BioAssay, Broad Institute
